Nine compounds from PubChem BioAssay (NCATS) can be followed below.

A short description of assay [1]: qHTS Assay for Identifying Gametocytocidal Compounds (AID 743244).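 Further: on the % scale 0 is the no-effect control and ±100 the full control effect; actives lower the fluorescent signal which means gametocytes are killed.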 As to conditions: P. falciparum 3D7 stage III-V gametocytes, alamarBlue, 72 h; max response: stronger effect = lower value. The method, boiled down: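 Late gametocytes (III–V), P. falciparum 3D7; 72 h drug, then 24 h alamarBlue; resazurin reduction read by fluorescence.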
For orientation: qHTS replaces the single test concentration by a dilution series.

Assay [2] can be described thus: High-throughput drug toxicity screening in the BPDCN cell line Gen2.2 (AID 1224824; call rule not given here;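 further: cells exposed to compounds for 48 h before reading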). The note with it: Gen2.2 BPDCN cells; at 45.8 µM (top of the series) unless noted. The gist of the method:
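CellTiter-Glo luminescence read after 48 h compound exposure at 37 C defines viability; percent activity set with DMSO as 100% and bortezomib (9.2 uM final) as 0%. 500 exponentially growing cells per well, RPMI plus 10% FBS.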

The nature of assay [3]: qHTS assay for measurement of the activity of small molecule inhibitors on Zika virus induced Caspase-3 activity in human iPSC derived neural progenitor cells (hNPCs) (AID 1224857). Further: nearly all actives have a fitted effect of over 65% in size. Further: potency means the concentration at half of the fitted maximal effect. The gist of the method:
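Caspase-3/7 induction by a 6-hour ZIKV infection was quantified with a luminescent Caspase-Glo 3/7 reagent incubated 30 minutes at room temperature. Compounds were preincubated with hNPCs for 1 hour; inhibition was calculated against uninfected and infected control wells.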

Assay [4] is described as follows: qHTS assay for measurement of the activity of small molecule inhibitors on Zika virus induced Caspase-3 activity in human astrocytoma cells (AID 1224859). Further: potency means the concentration at half of the fitted maximal effect. The method, boiled down:
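In SNB-19 cells plated at 250 cells/well and grown 16-20 h, compounds were applied 1 h before ZIKV (2 FFU/cell). Six hours later caspase-3/7 luminescence was recorded.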

Assay [5] in a line: qHTS Screen of the MIPE 4.0 Collection Against Ewings Sarcoma (RDES) (AID 1259252). Further: nearly all actives have a fitted effect of over 35% in size. Further: potency means the concentration at half of the fitted maximal effect. The method, boiled down:
(§1)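 Measured: ATP luminescence (CellTiter-Glo) 10 min after reagent addition, following 48 h drug treatment. Relative luciferase units converted to percent activity, with no-cell wells as full and DMSO wells as zero inhibition.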

Assay [6] can be described thus: qHTS Screen of the MIPE 4.0 Collection Against Ewings Sarcoma (EW8) (AID 1259255).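 Further: 100% = DMSO-treated cells and 0% = medium-only wells without cells; nearly all actives have a fitted effect of over 35% in size.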 The gist of the method:
as §1

Assay [7] is described as follows: qHTS profiling of the MIPE4 collection as inhibitors of Plasmodium falciparum (3D7) proliferation (AID 743344; call rule not given here;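 further: scaled between DMSO vehicle wells and 0.29 µM artemisinin as full inhibition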). As to conditions: P. falciparum 3D7 in erythrocytes, SYBR Green DNA fluorescence, 72 h; at 28.5 µM (top of the series) unless noted. The gist of the method:
(§2)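 Erythrocytes infected with P. falciparum (0.3% parasitemia, 2.5% hematocrit) incubated with compounds 72 h at 37 C, 5% CO2. Lysis with saponin/Triton buffer containing SYBR Green I, overnight at room temperature in the dark; DNA fluorescence (485/535 nm) normalised to 0.29 uM artemisinin and DMSO.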

Assay [8] is described as follows: qHTS profiling of the MIPE4 collection as inhibitors of Plasmodium falciparum (DD2) proliferation (AID 743345; call rule not given here). The note with it: P. falciparum Dd2 in erythrocytes, SYBR Green DNA, 72 h; at 28.5 µM (top of the series) unless noted. The gist of the method:
as §2

Assay [9] is described as follows: qHTS profiling of the MIPE4 collection as inhibitors of Plasmodium falciparum (DD2) proliferation (Rep 2) (AID 743346; call rule not given here). The note with it: P. falciparum Dd2 in erythrocytes, SYBR Green DNA, 72 h; at 28.5 µM (top of the series) unless noted. The method, boiled down:
as §2

Assay [10] is described as follows: qHTS profiling of the MIPE4 collection as inhibitors of Plasmodium falciparum (HB3) proliferation (AID 743347; call rule not given here;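 further: plate controls were DMSO vehicle wells for no effect and artemisinin wells for full effect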). As to conditions: P. falciparum HB3 in erythrocytes, SYBR Green DNA, 72 h; at 28.5 µM (top of the series) unless noted. The method, boiled down:
as §2

The nature of assay [11]: qHTS Screen of the MIPE 4.0 Collection Against Ewings Sarcoma (TC71) (AID 1259253). Further: nearly all actives have a fitted effect of over 40% in size. Further: potency means the concentration at half of the fitted maximal effect. The method, boiled down:
as §1

Assay [12] concerns the target T1, Hexokinase-4 (Homo sapiens) + Glucokinase regulatory protein (Homo sapiens) (UniProt P35557+Q14397). Put plainly: qHTS assay for inhibitors of recombinant human GCK-GKRP interaction: Diaphorase-coupled assay (AID 743205). The gist of the method:
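A kinetic fluorescence read (Ex 525/Em 590 nm, every minute for 30 minutes) tracked resorufin from a G6PDH-diaphorase coupled GCK reaction. It contained 10 nM GST-GCK, 10 nM FLAG-GKRP, 5 mM glucose, 0.4 mM ATP in Hepes pH 7.6. Normalized to with/without-enzyme DMSO controls.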

Assay [13] concerns the target T1, Hexokinase-4 (Homo sapiens) + Glucokinase regulatory protein (Homo sapiens). Put plainly: qHTS assay for inhibitors of recombinant human GCK-GKRP interaction: ADP-Glo assay (AID 743206).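 Further: plate controls were DMSO plus enzyme for no effect and no enzyme for full effect.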 The method, boiled down:
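GST-GCK and FLAG-GKRP (15 nM each in the dispensed mix, with 2 uM S6P) react with 0.4 mM ATP and 5 mM glucose (final) in Hepes pH 7.6 for 60 min at room temperature. ADP is measured by ADP-Glo luminescence.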

The target is the same in assay [14]. Put plainly: qHTS assay for inhibitors of recombinant human GCK-GKRP interaction: HTRF assay (AID 743207).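 Further: 0% = DMSO with GCK present and -100% = DMSO wells lacking GCK.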 The gist of the method: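 After 60 min equilibration at room temperature with anti-FLAG XL665 and anti-GST antibodies, FRET ratio (665/615 nm, excitation 320 nm) was read. Proteins: GST-GCK and FLAG-GKRP, each 5 nM, plus 2 uM S6P, pH 7.1 buffer; GCK-free wells define minimum signal.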

Assay [15] is described as follows: qHTS assay for small molecule agonists of the antioxidant response element (ARE) signaling pathway measured by Nrf2-dependant transcriptional activity - cell viability counter screen (AID 720653; active means well fitted curve in the direction sought with a large enough effect in the repeat runs; an effect the other way counts as inactive or inconclusive; further: on the % scale 0 is the no-effect control and ±100 the full control effect). The note with it: ARE-bla HepG2 viability, CellTiter-Glo ATP luminescence, 16 h; max response: stronger effect = lower value. The gist of the method:
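ARE-bla HepG2 cells (2,000/well) rested 5 hrs at 37C/5% CO2, then exposed to compounds in DMSO for 16 hrs. Viability was read in the same wells as intracellular ATP by luminescence, 30 min at room temperature after reagent addition.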

Assay [16] in a line: qHTS assay for cell viability of HEK293 cells (AID 743288). Further: nearly all actives have a fitted effect of over 50% in size. Further: potency means the concentration at half of the fitted maximal effect. On max response: on the % scale 0 is the no-effect control and ±100 the full control effect. As to conditions: ATP luminescence (CellTiter-Glo), 18 h; max response: stronger effect = lower value. The gist of the method:
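Total intracellular ATP, measured with a luciferase-coupled reagent, indicates the number of viable HEK293 cells. Exposure to test chemicals lasts 18 h at 37 C in 1,536-well format at 2,000 cells/well.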

Assay [17] can be described thus: qHTS assay for cell viability of the p53RE-bla HCT-116 cell line (AID 743292). Further: nearly all actives have a fitted effect of over 55% in size. Further: potency means the concentration at half of the fitted maximal effect. The gist of the method:
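After plating at 4,000 cells per well and a 5 h rest at 37 C, HCT-116 cells carrying p53RE-bla received test chemicals in DMSO. Sixteen hours later at 37 C, CellTiter-Glo was added and luminescence recorded following 30 min at room temperature.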

Several values for one entry are separate records, joined by “and”; a condition that tells them apart may be missing. Equal values may be shown once. Results filed as inconclusive are left out. Activity calls are given as the source filed them. Unless noted, the call rests on the fitted dose curve; in most records, active means well fitted curve in the direction sought with a large enough effect; inconclusive means small, poorly fitted or top-dose-only effect, or another doubt; inactive means no such curve, though single readings can be large; an effect the other way counts as inactive or inconclusive. Non-standard residues stand in square brackets, D forms with d. Residues, ends and D or L forms follow the SMILES beside them. *: point of attachment. Sta = CC(C)C[C@H](N)[C@@H](O)CC(=O)O; Isovaleryl = CC(C)CC(=O)*

T1 sequence (P35557 whole entry, looked up): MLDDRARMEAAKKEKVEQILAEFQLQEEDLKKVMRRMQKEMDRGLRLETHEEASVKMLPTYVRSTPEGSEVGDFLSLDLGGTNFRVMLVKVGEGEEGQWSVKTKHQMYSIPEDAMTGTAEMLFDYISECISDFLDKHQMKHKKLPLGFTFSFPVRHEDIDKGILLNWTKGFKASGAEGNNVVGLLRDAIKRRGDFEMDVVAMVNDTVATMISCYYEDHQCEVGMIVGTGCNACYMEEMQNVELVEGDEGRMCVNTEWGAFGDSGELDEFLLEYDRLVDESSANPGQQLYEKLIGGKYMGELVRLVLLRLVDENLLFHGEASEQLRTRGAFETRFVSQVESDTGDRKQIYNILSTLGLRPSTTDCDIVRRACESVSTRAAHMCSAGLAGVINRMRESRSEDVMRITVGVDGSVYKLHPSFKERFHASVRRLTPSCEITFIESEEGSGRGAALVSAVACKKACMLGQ
T1 sequence (Q14397 whole entry, looked up): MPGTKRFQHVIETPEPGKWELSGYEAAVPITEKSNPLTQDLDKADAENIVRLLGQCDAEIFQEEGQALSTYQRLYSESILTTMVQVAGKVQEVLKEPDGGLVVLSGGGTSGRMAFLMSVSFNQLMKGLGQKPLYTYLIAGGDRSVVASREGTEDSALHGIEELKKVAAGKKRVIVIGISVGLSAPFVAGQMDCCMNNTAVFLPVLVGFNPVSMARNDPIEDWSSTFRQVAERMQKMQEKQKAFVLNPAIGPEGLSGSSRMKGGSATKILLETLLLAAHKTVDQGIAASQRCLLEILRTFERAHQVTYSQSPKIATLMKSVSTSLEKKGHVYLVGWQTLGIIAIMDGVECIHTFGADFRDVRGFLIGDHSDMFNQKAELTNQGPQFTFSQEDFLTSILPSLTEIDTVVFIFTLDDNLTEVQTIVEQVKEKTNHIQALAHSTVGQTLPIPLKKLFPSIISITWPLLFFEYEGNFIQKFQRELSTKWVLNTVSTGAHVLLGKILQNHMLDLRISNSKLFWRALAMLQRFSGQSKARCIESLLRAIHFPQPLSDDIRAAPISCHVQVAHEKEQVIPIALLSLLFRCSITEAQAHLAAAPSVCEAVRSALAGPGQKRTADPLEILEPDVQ

With `COCCCOc1ccnc(CS(=O)c2nc3ccccc3[nH]2)c1C` (centres undefined), in assay [1], the max response is 2.05% (inactive). The cell viability, % of control (lower = more cytotoxic) in assay [2] stood at 139%. Moreover, the Potency entry in assay [3], in assay [4], in assay [5] and in assay [6] was “inactive” in each case.

For `CC(C)CC(=O)N[C@H](C(=O)N[C@H](C(=O)N[C@@H](CC(C)C)[C@@H](O)CC(=O)N[C@@H](C)C(=O)N[C@@H](CC(C)C)[C@@H](O)CC(=O)O)C(C)C)C(C)C` (Isovaleryl-VV[Sta]A[Sta]-OH), the parasite growth, % of DMSO control in assay [7] came to 59.4%. Moreover, in [8], the parasite growth remaining, % of DMSO control (lower = more inhibition) was determined as 99.1%. Further, the parasite growth, % of control (lower = inhibition) in [9] stood at 58.8%. For the same compound, the growth, % of control in assay [10] was determined as 64.1%. For the same compound, the cell viability, % of control (lower = more cytotoxic) in assay [2] is 72.5%. Besides, the Potency entry in assay [3], in assay [4], in assay [5], in [11] and in assay [6] was “inactive” in each case.

As for `CC1(C)CCC(C)(C)c2cc(NC(=O)c3ccc(C(=O)O)cc3)ccc21`, the max response in assay [1] was 7.33% (inactive). Besides, in assay [7], the parasite growth, % of DMSO control stood at 23.1%. For the same compound, the parasite growth remaining, % of DMSO control (lower = more inhibition) in [8] turned out to be 86.1%. In addition, the parasite growth, % of control (lower = inhibition) in assay [9] amounted to 27%. In [10], this compound gave a growth, % of control of 49.3%. For the same compound, the cell viability, % of control (lower = more cytotoxic) in [2] came out at 73.5%. The Potency entry in assay [3] and in [4] was “inactive” each time. Moreover, the Potency in [5] was 23.5 µM (active); in [11], 18.7 µM (active).

Consider `NNc1nncc2ccccc12`, for which the result in assay [12], in assay [13] and in [14] was inactive. In assay [7], this compound yielded a parasite growth, % of DMSO control of 85.6%. Moreover, the parasite growth remaining, % of DMSO control (lower = more inhibition) in [8] turned out to be 92.8%. In [9], the parasite growth, % of control (lower = inhibition) turned out to be 116%. In [10], this compound had a growth, % of control of 95.2%. In addition, the cell viability, % of control (lower = more cytotoxic) in assay [2] amounted to 166%. Also, the Potency entry in assay [3], in assay [4], in assay [5], in assay [11] and in assay [6] was “inactive” each time.

With `N[C@@H](Cc1cc(I)c(Oc2cc(I)c(O)c(I)c2)c(I)c1)C(=O)O`, the max response is -2.98% (inactive) in assay [15], 2.42% (inactive) in assay [1] and -6.73% (inactive) in assay [16]. In addition, the Potency entry in assay [17], in assay [3], in [4], in assay [5] and in [6] was “inactive” in each case. This compound gave a parasite growth, % of DMSO control in assay [7] of 89.8%. In assay [8], the parasite growth remaining, % of DMSO control (lower = more inhibition) turned out to be 89.9%. For the same compound, the parasite growth, % of control (lower = inhibition) in assay [9] was found to be 91.7%. Besides, in [10], the growth, % of control came to 75.1%. Also, the cell viability, % of control (lower = more cytotoxic) in assay [2] is 163%.

For `CN1C(C(=O)Nc2ccccn2)=C(O)c2sccc2S1(=O)=O`, the max response in assay [1] was 15.1% (inactive). Besides, the cell viability, % of control (lower = more cytotoxic) in assay [2] was found to be 40.6%. The Potency result in [3], in assay [4] and in assay [6] was “inactive” each time. In assay [5], the Potency was 5.9 µM (active).

As for `CN(C)c1ccc(O)c2c1C[C@H]1C[C@H]3[C@H](N(C)C)C(=O)C(C(N)=O)=C(O)[C@@]3(O)C(=O)C1=C2O`, the parasite growth, % of DMSO control in assay [7] was determined as 6.29%. In assay [8], this compound returned a parasite growth remaining, % of DMSO control (lower = more inhibition) of 9.85%. For the same compound, the parasite growth, % of control (lower = inhibition) in [9] is 6.85%. In addition, the growth, % of control in assay [10] is 6.27%. In assay [2], the cell viability, % of control (lower = more cytotoxic) stood at 77.4%. The Potency entry in [3] and in assay [4] was “inactive” each time. The Potency in assay [11] is 4.69 µM (active).

As to `COc1ccc(C2(C#N)CCC(C(=O)O)CC2)cc1OC1CCCC1` (centres undefined), the growth, % of control in [10] was determined as 101%. The cell viability, % of control (lower = more cytotoxic) in assay [2] stood at 129%. Besides, the Potency result in assay [3], in assay [4], in assay [5], in [11] and in assay [6] was “inactive” throughout.

In the case of `Cc1cc(O)c2c(c1)C(=O)c1cc(O)cc(O)c1C2=O`, the result in assay [12], in assay [13] and in assay [14] was inactive. Besides, the Potency is 44.7 µM (active) in [16]; 31.6 µM (active) in assay [17]; 9.35 µM (active) and 2.51 µM (active) in [3]; 9.35 µM (active) in assay [4]. The growth, % of control in [10] turned out to be 98.6%. In [2], the cell viability, % of control (lower = more cytotoxic) was found to be 207%. In addition, the Potency result in assay [11] and in [6] was “inactive” in each case.
